According to PubChem BioAssay (Tox21):
A number with no mark means an inactive call. Records with an inconclusive call do not appear. Where a call stands in place of a potency, no number is given. The source made the active and inactive calls. Unless noted, calls follow the shape of the full dose curve.

Experiments:
[1] = Nuclear factor erythroid 2-related factor 2/antioxidant responsive element (Nrf2/ARE) small molecule agonists: qHTS cell viability counter screen in human keratinocytes (AID 1919968; active = well fitted curve in the direction sought with a large enough effect in the repeat runs; an effect the other way counts as inactive or inconclusive; also: nearly all actives have a fitted effect of over 55% in size)
Method in brief: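 After a 5 h attachment period, ARE-reporter keratinocytes were dosed with compounds in DMSO and then cultured 23 h at 37 C. Cell viability came from CellTiter-Fluor signal read after a further 1 h.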

[2] = Nuclear factor erythroid 2-related factor 2/antioxidant responsive element (Nrf2/ARE) small molecule agonists: luciferase reporter gene qHTS assay in human keratinocytes (AID 1919969); also: nearly all actives have a fitted effect of over 35% in size; also: potency is read from the fitted curve at half-maximal effect
[3] = G protein-coupled receptor (GPCR) small molecule agonists, calcium flux assay: HEK293 wild type cell line counter screen (AID 1920065)
Method in brief: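 Calcium-sensitive dye, loaded 1 h at 37 C into cells cultured 18 h, reports compound-evoked calcium release as fluorescence (Ex/Em 480/540), measured over 3 min. Agonist mode; 15-point titrations, triplicate.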

[4] = p53 small molecule agonists, cell-based qHTS assay with human liver microsomes (AID 1963577)
Method in brief: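 p53RE-bla reporter cells were pre-incubated 5 h at 37 C, then treated with compounds plus human liver microsomes (0.5 mg/mL final) and NADPH (0.5 mg/mL final) for 16 h at 37 C. Beta-lactamase activity was read by LiveBLAzer fluorescence after 2 h at room temperature.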

[5] = p53 small molecule agonists, cell-based qHTS assay with rat liver microsomes (AID 1963578)
Method in brief: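 p53RE-bla cells were exposed to compounds together with rat liver microsomes (0.5 mg/mL final) and NADPH (0.5 mg/mL final) for 16 h at 37 C, then read by LiveBLAzer beta-lactamase fluorescence after 2 h at room temperature.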

[6] = p53 small molecule agonists, cell-based qHTS assay with human liver microsomes: qHTS cell viability counter screen (AID 1963579); also: nearly all actives have a fitted effect of over 45% in size
Method in brief: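 p53RE-bla cells (4,000/well) were pre-incubated 5 h at 37 C, then given compounds in DMSO plus human liver microsomes (0.5 mg/mL final) and NADPH (0.5 mg/mL final) for 16 h at 37 C. Viability was read by CellTiter-Glo luminescence.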

[7] = p53 small molecule agonists, cell-based qHTS assay with rat liver microsomes: qHTS cell viability counter screen (AID 1963580); also: nearly all actives have a fitted effect of over 45% in size
Method in brief: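 HCT-116 p53RE-bla, 4,000 cells/well, 5 h pre-incubation; cpd + rat liver microsomes 0.5 mg/mL + NADPH 0.5 mg/mL (final); 16 h, 37 C; CellTiter-Glo, 30 min RT; luminescence.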

[8] = p53 small molecule agonists, cell-based qHTS assay (AID 1963582; active = well fitted activation curve with a large enough effect in the signal ratio in the repeat runs, not every such curve was filed as active; the % refers to the signal ratio)
Method in brief: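 In this cell-based concentration-response screen, a p53 response element drives beta-lactamase; cells received DMSO-borne compounds after 5 h culture and were incubated a further 16 h before FRET substrate development.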

[9] = target: 5-hydroxytryptamine receptor 2A (Homo sapiens) (UniProt P28223); assay: 5-hydroxytryptamine receptor 2A (HTR2A) small molecule agonists, cell-based qHTS assay (AID 1963587); also: nearly all actives have a fitted effect of over 30% in size; also: potency is read from the fitted curve at half-maximal effect
Method in brief: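 Kinetic calcium-flux fluorescence (2 min, 1 sec intervals) after compound addition in agonist mode. HTR2A-CHO cells were cultured 18 h, then dye-loaded 1 h at 37 C.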

[10] = target: Muscarinic acetylcholine receptor M1 (Homo sapiens) (UniProt P11229); assay: Cholinergic receptor muscarinic 1 (CHRM1) small molecule antagonists, cell-based qHTS assay (AID 1963588); also: nearly all actives have a fitted effect of over 40% in size
Method in brief: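 CHRM1-CHO calcium-flux assay, antagonist mode. Cells were seeded 18 h, dye-loaded 1 h at 37 C and given compound for 5 min at RT, then acetylcholine was added at 50nM. FDSS fluorescence was read 3 min; 15 concentrations, three runs.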

[11] = target: Muscarinic acetylcholine receptor M1 (Homo sapiens) (UniProt P11229); assay: Cholinergic receptor muscarinic 1 (CHRM1) small molecule agonists, cell-based qHTS assay (AID 1963589); also: nearly all actives have a fitted effect of over 35% in size
Method in brief: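 Measures agonist-induced intracellular calcium rise. Stable human CHRM1 CHO line, 1 h dye load at 37 C, compounds from DMSO, kinetic fluorescence read.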

[12] = cAMP Responsive Elements (CRE) small molecule agonists, cell-based qHTS assay (AID 1963590)
Method in brief: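 A CRE-responsive beta-lactamase reporter in HEK 293T cells was used. Treatment ran 3 h at 37 C; detection used LiveBLAzer B/G FRET substrate for 2 h at room temperature.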

[13] = cAMP Responsive Elements (CRE) small molecule antagonists, cell-based qHTS assay (AID 1963591; active = well fitted inhibition curve with a large enough effect in the signal ratio in the repeat runs, not every such curve was filed as active; the % refers to the signal ratio)
Method in brief: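 HEK293T cells carrying a CRE-driven beta-lactamase reporter receive compound and NKH477 (0.25 uM final) for 3 h. Fluorescence from LiveBLAzer B/G FRET substrate is read after 2 h at room temperature.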

[14] = target: Beta-2 adrenergic receptor (Homo sapiens) (UniProt P07550); assay: Adrenergic beta2 receptor (ADRB2) small molecule antagonists, cell-based qHTS assay (AID 1963592); also: series mostly up to about 92 µM; nearly all actives have a fitted effect of over 50% in size
Method in brief: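 Cells (CHO, stable ADRB2 overexpression) incubated 18-20hr at 37C; compounds added from DMSO; agonist mix (1nM isoproterenol, 100uM IBMX, 25uM Ro-20-1724) added; 0.5hr RT; d2-cAMP and anti-cAMP-cryptate added; 1hr RT; 665/615 nm read.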

[15] = target: D(2) dopamine receptor (Homo sapiens) (UniProt P14416); assay: Dopamine D2 receptor (DRD2) small molecule agonists, cell-based qHTS assay (AID 1963594); also: nearly all actives have a fitted effect of over 35% in size; also: potency is read from the fitted curve at half-maximal effect
Method in brief: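 cAMP accumulation in DRD2-HEK293 cells measured by HTRF after 1 h detection; compounds added 10 min before NKH477 (200nM […]) forskolin-analogue stimulation, 30 min at room temperature, with Ro20-1724 present at 0.1 mM final.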

[16] = p53 small molecule agonists, cell-based qHTS assay: qHTS cell viability counter screen (AID 1963581); also: nearly all actives have a fitted effect of over 45% in size
Method in brief: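 Following 5 h attachment, HCT-116 p53RE-bla cells took up compound for 16 h at 37 C; the reporter was read with B/G FRET substrate (2 h RT), and viability then via CellTiter-Glo ATP luminescence.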

[17] = target: 5-hydroxytryptamine receptor 2A (Homo sapiens) (UniProt P28223); assay: 5-hydroxytryptamine receptor 2A (HTR2A) small molecule antagonists, cell-based qHTS assay (AID 1963586); also: nearly all actives have a fitted effect of over 45% in size
Method in brief: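 Antagonist-mode intracellular calcium assay: DOI (4 nM) added after 5 min compound pre-incubation at room temperature to dye-loaded HTR2A-CHO cells. Fluorescence followed for 3 min, sampled every second.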

[18] = target: D(2) dopamine receptor (Homo sapiens) (UniProt P14416); assay: Dopamine D2 receptor (DRD2) small molecule antagonists, cell-based qHTS assay (AID 1963595; active = well fitted inhibition curve with a large enough effect in the signal ratio in the repeat runs, with a control signal flat; the % refers to the signal ratio)
Method in brief: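 Human DRD2 antagonist qHTS measuring cAMP by HTRF. The cells are exposed to compound for 10 min, then to NKH477 (200 nM) and quinpirole (12 nM) for 30 min at RT, with Ro20-1724 (0.1 mM) present throughout.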

[19] = target: KiSS-1 receptor (Homo sapiens) (UniProt Q969F8); assay: Human kisspeptin (KISS1R) small molecule agonists, calcium flux assay in KISS1R-HEK293 cells (AID 1920064; active = well fitted curve in the direction sought with a large enough effect in the repeat runs; an effect the other way counts as inactive or inconclusive)
Method in brief: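 Kinetic calcium assay, 1 s sampling over 3 min at Ex/Em 480/540, in HEK293 cells engineered with human KISS1R; compounds delivered in DMSO after 1 h dye loading.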

[20] = target: Beta-2 adrenergic receptor (Homo sapiens) (UniProt P07550); assay: Adrenergic beta2 receptor (ADRB2) small molecule agonists, cell-based qHTS assay (AID 1963593);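 also: CHO cells stably overexpressing human ADRB2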
Method in brief: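 CHO cells stably over-expressing ADRB2 were plated overnight at 37C, then dosed with compounds plus a stimulation mix containing 100uM IBMX and 25uM Ro-20-1724 for 0.5hr at room temperature. cAMP was measured by HTRF competition, 1hr.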

Chain of Beta-2 adrenergic receptor (Homo sapiens) (P07550 whole entry, looked up): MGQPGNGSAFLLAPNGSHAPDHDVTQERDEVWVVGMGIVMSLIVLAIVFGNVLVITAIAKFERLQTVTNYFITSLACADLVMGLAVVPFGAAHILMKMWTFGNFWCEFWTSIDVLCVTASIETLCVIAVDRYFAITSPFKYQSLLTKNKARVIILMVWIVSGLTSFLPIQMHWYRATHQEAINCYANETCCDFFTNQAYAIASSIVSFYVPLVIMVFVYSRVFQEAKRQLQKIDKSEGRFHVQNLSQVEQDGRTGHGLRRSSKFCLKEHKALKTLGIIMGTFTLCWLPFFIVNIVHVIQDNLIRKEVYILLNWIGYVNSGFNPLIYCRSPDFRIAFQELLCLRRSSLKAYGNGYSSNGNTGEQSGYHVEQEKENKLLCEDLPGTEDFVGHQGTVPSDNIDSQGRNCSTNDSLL
Chain of KiSS-1 receptor (Homo sapiens) (Q969F8 whole entry, looked up): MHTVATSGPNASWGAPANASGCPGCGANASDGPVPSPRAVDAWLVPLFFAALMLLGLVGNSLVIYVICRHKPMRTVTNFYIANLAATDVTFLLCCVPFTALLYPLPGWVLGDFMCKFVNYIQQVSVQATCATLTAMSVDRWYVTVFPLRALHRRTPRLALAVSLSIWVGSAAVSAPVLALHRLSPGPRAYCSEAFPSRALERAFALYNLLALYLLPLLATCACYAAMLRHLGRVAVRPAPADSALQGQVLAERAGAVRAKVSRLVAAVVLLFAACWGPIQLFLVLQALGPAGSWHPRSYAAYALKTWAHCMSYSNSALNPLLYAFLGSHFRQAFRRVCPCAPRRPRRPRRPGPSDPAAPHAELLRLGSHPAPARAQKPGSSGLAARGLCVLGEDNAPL
Chain of D(2) dopamine receptor (Homo sapiens) (P14416 whole entry, looked up): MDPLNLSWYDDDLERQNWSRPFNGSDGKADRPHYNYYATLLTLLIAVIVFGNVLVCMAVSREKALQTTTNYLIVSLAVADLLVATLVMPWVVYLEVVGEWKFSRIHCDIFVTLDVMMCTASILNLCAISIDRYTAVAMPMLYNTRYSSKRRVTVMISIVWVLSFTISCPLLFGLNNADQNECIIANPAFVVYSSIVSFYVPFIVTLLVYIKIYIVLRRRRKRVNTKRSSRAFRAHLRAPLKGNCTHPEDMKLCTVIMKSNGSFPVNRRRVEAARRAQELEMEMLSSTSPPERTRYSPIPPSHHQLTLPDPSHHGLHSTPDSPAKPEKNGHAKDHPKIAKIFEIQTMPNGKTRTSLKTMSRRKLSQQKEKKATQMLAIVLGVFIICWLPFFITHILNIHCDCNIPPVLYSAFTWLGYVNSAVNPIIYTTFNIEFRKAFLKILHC
Chain of Muscarinic acetylcholine receptor M1 (Homo sapiens) (P11229 whole entry, looked up): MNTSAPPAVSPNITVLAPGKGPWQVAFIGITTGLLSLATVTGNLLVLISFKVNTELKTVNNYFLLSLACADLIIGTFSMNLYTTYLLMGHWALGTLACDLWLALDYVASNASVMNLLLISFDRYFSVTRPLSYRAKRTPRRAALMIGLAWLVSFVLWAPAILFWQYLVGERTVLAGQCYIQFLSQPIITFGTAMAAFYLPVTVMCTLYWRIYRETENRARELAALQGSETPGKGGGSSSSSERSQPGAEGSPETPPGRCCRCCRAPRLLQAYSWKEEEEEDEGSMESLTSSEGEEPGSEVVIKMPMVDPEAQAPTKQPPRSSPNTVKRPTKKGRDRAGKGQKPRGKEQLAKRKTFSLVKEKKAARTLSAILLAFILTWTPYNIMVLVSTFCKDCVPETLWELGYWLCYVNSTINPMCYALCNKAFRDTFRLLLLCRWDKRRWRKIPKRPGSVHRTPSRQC
Chain of 5-hydroxytryptamine receptor 2A (Homo sapiens) (P28223 whole entry, looked up): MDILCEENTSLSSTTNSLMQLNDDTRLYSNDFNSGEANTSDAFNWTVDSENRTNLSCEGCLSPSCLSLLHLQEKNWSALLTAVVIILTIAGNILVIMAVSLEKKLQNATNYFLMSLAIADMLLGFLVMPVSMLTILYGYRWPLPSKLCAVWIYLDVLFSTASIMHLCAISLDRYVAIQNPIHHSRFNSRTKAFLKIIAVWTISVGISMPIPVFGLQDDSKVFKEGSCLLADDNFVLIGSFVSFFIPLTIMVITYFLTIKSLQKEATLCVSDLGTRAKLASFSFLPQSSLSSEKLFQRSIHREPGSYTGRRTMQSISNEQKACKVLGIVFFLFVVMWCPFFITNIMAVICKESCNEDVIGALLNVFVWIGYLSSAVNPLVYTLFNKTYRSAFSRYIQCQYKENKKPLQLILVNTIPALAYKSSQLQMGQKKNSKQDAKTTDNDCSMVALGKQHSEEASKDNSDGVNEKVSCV

Compound | Potency [1] | Potency [2] | Potency [3] | Potency [4] | Potency [5] | Potency [6] | Potency [7] | Potency [8] | Potency [9] | Potency [10] | Potency [11] | Potency [12] | Potency [13] | Potency [14] | Potency [15] | Potency [16] | Potency [17] | Potency [18] | Potency [19] | Potency [20]
CCCCCCCCCCCCCCCCN | inactive | inactive | inactive | inactive | inactive | inactive | inactive | inactive | 23.9 µM (active) | inactive | inactive | inactive | inactive | inactive | inactive | – | – | – | – | –
CCOC(=O)c1ccccc1OC | inactive | inactive | inactive | – | – | inactive | inactive | – | – | – | – | inactive | inactive | inactive | inactive | inactive | inactive | inactive | – | –
CC(C)CCCCCCN | inactive | – | inactive | inactive | inactive | inactive | inactive | inactive | inactive | inactive | inactive | inactive | inactive | inactive | inactive | inactive | inactive | inactive | inactive | –
C=C(C)C(=O)OC | inactive | – | inactive | inactive | inactive | inactive | inactive | inactive | inactive | inactive | inactive | inactive | inactive | inactive | inactive | inactive | inactive | inactive | inactive | –
CCCC(=O)OCC | inactive | – | inactive | inactive | inactive | inactive | inactive | inactive | inactive | inactive | inactive | inactive | inactive | inactive | inactive | inactive | inactive | – | inactive | –
Cc1cccc(C)c1NC(=O)C(C)N (stereo unspecified) | inactive | inactive | inactive | inactive | inactive | inactive | inactive | – | – | – | – | inactive | inactive | – | inactive | inactive | – | inactive | – | inactive
COc1nc(N)nc2c1ncn2[C@@H]1O[C@H](CO)[C@@H](O)[C@@H]1O | inactive | – | inactive | inactive | inactive | inactive | inactive | inactive | inactive | inactive | inactive | inactive | inactive | inactive | inactive | inactive | inactive | – | inactive | inactive
CC1(COc2ccc(CC3SC(=O)NC3=O)cc2)CCCCC1 (stereo unspecified) | inactive | 29.8 µM (active) | inactive | inactive | inactive | – | inactive | inactive | – | – | – | – | – | inactive | 12.8 µM (active) | inactive | – | inactive | – | inactive
CN1CCN(C)CC1 | inactive | – | inactive | inactive | inactive | inactive | inactive | inactive | inactive | inactive | inactive | inactive | inactive | inactive | inactive | inactive | inactive | inactive | inactive | –
CNC(C)=O | inactive | inactive | inactive | – | – | inactive | inactive | – | inactive | inactive | inactive | inactive | inactive | inactive | inactive | inactive | inactive | – | – | inactive
S=C([S-])NCCNC(=S)[S-].[Mn+2] | inactive | inactive | – | – | – | inactive | inactive | – | inactive | inactive | inactive | inactive | – | inactive | inactive | inactive | inactive | – | inactive | inactive
CC(=O)c1ccc(OCC(=O)N2CCCCC2)cc1 | inactive | – | inactive | inactive | inactive | inactive | inactive | inactive | inactive | inactive | inactive | inactive | inactive | inactive | inactive | inactive | inactive | inactive | inactive | –
O=C(c1ccccc1)C1CCCCC1 | inactive | – | inactive | inactive | inactive | inactive | inactive | inactive | inactive | inactive | inactive | inactive | inactive | inactive | inactive | inactive | inactive | inactive | inactive | –
